# A selection: hits, their analogues and other compounds. The true share with any hit is near 4%.
# Beta apoptosis = inhibitors of cytokine-induced beta cell apoptosis, primary screen, luminescence | INS-1E cytokine-induced death, ATP luminescence, 48 h; percent of positive-control rescue, neutral wells zero | protection from apoptosis, % (test concentration not listed) | 0.8% of 300,000 active | AID 435005, 2010;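 active means Every replicate reaches about 75%, or at least half do and their mean reaches it too, limit read from the data; inconclusive means At least half of replicates reach the limit but their mean does not; inactive means Under half of replicates reach the limit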;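 further: 0% = cytokine-treated negative control wells and 100% = positive control rescue; higher means more ATP so stronger rescue from cytokine killing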
# CSC inhib = cancer stem cell viability inhibitors, primary screen, luminescence | cancer stem cell-like cells viability | inhibition, % at 7.5 µM | 1.1% of 300,000 active; in the data active means inhibition above about 75%; inconclusive means no clear call, values can overlap the other calls; tested in HMLE shEcad cells
# Shn3 inh set2 = reduction of Shn3 3'UTR firefly luciferase signal, primary screen, Schnurri-3 inhibitor project, cell-based, Clone20 osteoblasts, set 2; Clone20 osteoblast Shn3 3'UTR firefly luciferase, 24 h; inhibition, % at 12.5 µM; 0.52% of 360,000 active; AID 588674, 2011;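 active means mean inhibition of at least 75% with every replicate also reaching 75%; inconclusive means mean inhibition at least 75% but some replicate below; inactive means mean inhibition below 75%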;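 further: 0% = median of neutral control wells and 100% = pilot-screen positive control compound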
# Mdm2-MdmX inh = inhibitors of human Mdm2-MdmX association, primary screen, cell-based, luminescence, split luciferase, SaOS-2, uHTS; 3% of 330,000 active; Protein Mdm4 (Homo sapiens) + E3 ubiquitin-protein ligase Mdm2 (Homo sapiens), …; SaOS-2 split-luciferase Mdm2/MdmX complementation; AID 485346, 2010; inhibition, % at 8 µM;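 active means inhibition of at least 50% at 8 µM in the primary screen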
# Target sequence (O15151 whole entry, looked up): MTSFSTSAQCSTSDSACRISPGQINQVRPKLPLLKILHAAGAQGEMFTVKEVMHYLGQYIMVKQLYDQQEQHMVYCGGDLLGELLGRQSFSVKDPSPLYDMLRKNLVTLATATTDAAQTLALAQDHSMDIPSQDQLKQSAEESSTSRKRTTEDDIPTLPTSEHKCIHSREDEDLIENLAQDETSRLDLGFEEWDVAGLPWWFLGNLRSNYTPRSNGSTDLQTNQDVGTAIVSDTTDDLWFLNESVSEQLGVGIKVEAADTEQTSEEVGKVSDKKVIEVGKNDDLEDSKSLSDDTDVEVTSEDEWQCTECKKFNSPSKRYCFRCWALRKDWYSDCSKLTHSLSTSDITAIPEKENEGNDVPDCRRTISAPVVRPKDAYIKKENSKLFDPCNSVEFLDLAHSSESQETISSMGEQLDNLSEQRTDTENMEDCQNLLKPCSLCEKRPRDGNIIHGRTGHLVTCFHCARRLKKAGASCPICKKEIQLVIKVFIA
# Target sequence (Q00987 whole entry, looked up): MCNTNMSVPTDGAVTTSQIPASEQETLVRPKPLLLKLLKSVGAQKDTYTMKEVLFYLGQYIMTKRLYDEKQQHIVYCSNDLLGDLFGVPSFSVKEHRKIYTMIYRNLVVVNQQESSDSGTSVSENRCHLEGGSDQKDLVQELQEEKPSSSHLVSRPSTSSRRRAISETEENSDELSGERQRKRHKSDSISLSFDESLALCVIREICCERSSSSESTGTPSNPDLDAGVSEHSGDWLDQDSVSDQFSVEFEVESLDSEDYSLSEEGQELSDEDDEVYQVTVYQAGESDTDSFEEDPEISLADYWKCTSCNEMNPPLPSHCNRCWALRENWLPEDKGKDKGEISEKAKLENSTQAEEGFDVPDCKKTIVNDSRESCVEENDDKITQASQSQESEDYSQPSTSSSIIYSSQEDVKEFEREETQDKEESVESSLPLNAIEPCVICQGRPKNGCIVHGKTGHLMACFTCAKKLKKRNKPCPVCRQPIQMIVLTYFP
# Gli-Sufu antag = Gli-Sufu pathway antagonists, primary screen, luciferase luminescence, Sufu-KO-LIGHT cells, uHTS; Sufu-KO-LIGHT fibroblasts, Gli luciferase reporter luminescence; inhibition, % at 5 µM; 0.74% of 340,000 active;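 active means inhibition above about 55%, limit read from the data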;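 further: 0% = DMSO-treated cells and 100% = wells with medium but no cells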
# PAX8 reporter = inhibitors of PAX8-driven TPO luciferase reporter, primary screen, RMG-I cells, single concentration. SteadyGlo, 24 h. 1.2% of 360,000 active. inhibition, % at 12.6 µM. AID 652154, 2013;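 active means mean replicate inhibition at least 60% with every replicate also reaching 60%; inconclusive means only one of the two criteria is met; inactive means mean below 60% and not all replicates reaching 60%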;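 further: luciferase light reporting Pax8 driven TPO promoter activity; plate controls were median of neutral control wells for no effect and mitoxantrone controls for full effect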
# * hit, by the source's call; ? = inconclusive; . = not tested or not shown.
SMILES,Beta apoptosis,CSC inhib,Shn3 inh set2,Mdm2-MdmX inh,Gli-Sufu antag,PAX8 reporter
C[C@@H]1CN([C@H](C)CO)C(=O)c2cc(C#CC3(O)CCCC3)cnc2O[C@@H]1CN(C)C(=O)C1CCC1,.,.,.,.,.,-33.8
OCCCc1nc2n(n1)C(c1cccs1)C=C(c1ccc(Br)cc1)N2 (stereo not given),.,12.1,.,26.5,.,.
C[C@H]1CN([C@@H](C)CO)C(=O)CCCn2nncc2CO[C@@H]1CN(C)S(=O)(=O)c1ccccc1F,.,.,.,.,.,2.9
O=C(CNC(=O)c1cccc(F)c1)N/N=C/c1cc(Br)ccc1OC(=O)/C=C/c1ccco1,.,.,86.9*,.,-1.1,9.4
O=c1cc(-c2ccccc2)oc2ccc3ccccc3c12,.,.,62.8,.,.,90.7*
COc1ccc(C(=O)NNC(=O)c2cccc(S(=O)(=O)N3CCOCC3)c2)cc1,0.5,-21.3,95.9*,-8.5,1.0,-13.7
CCCC#Cc1cnc2c(c1)C(=O)N([C@@H](C)CO)C[C@H](C)[C@@H](CN(C)Cc1ccccc1F)O2,.,.,.,.,.,-14.9
CCOc1ccc(OCC)c(S(=O)(=O)NNC(=O)c2c(C)nc3ccccn23)c1,-3.1,-6.3,-9.4,7.8,6.3,86.5*
Cc1noc(C)c1NC(=O)N(C)C[C@@H]1OCCCC[C@@H](C)Oc2ccc(NS(=O)(=O)c3ccc(F)cc3)cc2C(=O)N([C@H](C)CO)C[C@H]1C,.,.,.,.,.,-21.3
O=c1cnc2ccccc2n1Cc1ccc(Br)cc1,6.4,-10.8,-26.2,29.9,-34.8,-61.9
CN(C[C@H]1[C@H](c2ccccc2)[C@@H](CO)N1CC1CC1)C(=O)c1ccc(F)cc1,.,.,.,.,.,10.0
c1ccc(COc2ccc(OCCN3CCCCC3)cc2)cc1,.,.,-18.5,0.7,.,98.6*
COc1ccc(S(=O)(=O)Nc2ccc3c(c2)C(=O)N([C@@H](C)CO)C[C@@H](C)[C@H](CN(C)C)OCCCC[C@@H](C)O3)cc1,.,.,.,.,.,-4.2
CS(=O)(=O)N1C[C@@H](O)COC[C@H]2O[C@@H](CC(=O)NCc3ccccc3)CC[C@@H]21,.,.,.,.,.,-4.1
O=C(Nc1ccccc1N1CCCC1)c1cccc(-c2cc3ccccc3oc2=O)c1,5.8,90.1*,-18.0,-5.8,-77.0,-82.6
O=c1cc(N=Nc2ccc(Cl)cc2)[nH]c(=O)[nH]1,10.0,116.5*,65.5,.,.,-27.7
Cc1ccc(S(=O)(=O)N(C)C[C@H]2Oc3ccc(NC(=O)Nc4ccc(C(F)(F)F)cc4)cc3CC(=O)N([C@@H](C)CO)C[C@H]2C)cc1,.,.,.,.,.,98.9*
COCC(=O)N1C[C@H](C)[C@@H](OC)CN(C)C(=O)c2cc(NC(=O)NC(C)C)ccc2OC[C@H]1C,.,.,.,.,.,-2.0
CCN(CC(=O)Nc1c(F)cccc1F)C(=O)c1ccc(N2CCCC2)c([N+](=O)[O-])c1,3.7,2.8,14.1,-7.3,-3.1,9.6
CC(C)C(=O)NC(c1ccc(N(C)C)cc1)c1c(O)ccc2ccccc12 (stereo not given),-1.2,-2.4,.,-13.5,-26.0,13.7
O=[N+]([O-])c1ccc(O)c2cccnc12,-1.5,1.3,12.4,4.9,-7.0,10.6
O=C(Nc1nc(-c2cccs2)c(-c2cccs2)s1)C1(c2ccccc2)CC1,-1.1,42.5,0.6,35.0,6.5,102.4*
COc1ccc(CN(C)C[C@H]2OCCCC[C@H](C)Oc3ccc(NC(=O)Nc4ccc(C(F)(F)F)cc4)cc3C(=O)N([C@@H](C)CO)C[C@@H]2C)cc1,.,.,.,.,.,106.1*
C[C@@H]1CN([C@@H](C)CO)C(=O)c2cc(NC(=O)NC3CCCCC3)ccc2O[C@@H](C)CCCCO[C@H]1CN(C)C,.,.,.,.,.,-11.5
O=C(C[C@H]1C[C@@H]2c3cc(NC(=O)C4CCOCC4)ccc3O[C@@H]2[C@H](CO)O1)NCc1ccncc1,.,.,.,.,.,-12.0
SMILES,Beta apoptosis,CSC inhib,Shn3 inh set2,Mdm2-MdmX inh,Gli-Sufu antag,PAX8 reporter
C/C=C/c1ccc([C@H]2[C@@H](CO)N(C(=O)CC)[C@H]2CNC(=O)c2ccncc2)cc1,.,.,.,.,.,-9.0
COc1ccc2c3c([nH]c2c1)[C@H](CO)N(C(=O)Nc1cccc(F)c1)CC31CCN(S(=O)(=O)c2cccc(C)c2)CC1,.,.,.,.,.,106.0*
COc1ccc(S(=O)(=O)Nc2ccc3c(c2)C(=O)N([C@@H](C)CO)C[C@H](C)[C@@H](CN(C)Cc2ccc(Cl)c(Cl)c2)OCCCC[C@@H](C)O3)cc1,.,.,.,.,.,71.4*
O=C1CN(C(=O)Cn2ncc(Cl)c(Cl)c2=O)c2ccccc2N1,.,.,18.8,.,30.8,95.3*
Cc1nc(NC(=O)CC(C)C)sc1-c1csc(Nc2ccc(Cl)cc2Cl)n1,7.6,80.1*,-9.0,-2.3,-1.2,18.9
CS(=O)(=O)Nc1ccc2c(c1)[C@@H]1C[C@H](CC(=O)NCc3ccc(Oc4ccccc4)cc3)O[C@H](CO)[C@@H]1O2,.,.,.,.,.,12.4
COc1ccc(C2CC(c3ccc(Br)cc3)=NN2C(=S)Nc2ccccc2)cc1 (stereo not given),3.4,6.5,2.5,2.1,5.7,123.2*
COc1cc(S(=O)(=O)N2CCCCCC2)c(OC)cc1Br,-13.6,78.6*,9.1,11.3,5.8,.
C=CCn1c(=O)c(C(=O)NCCc2ccccc2)c(O)c2ccccc21,8.7,116.2*,-10.1,-3.8,-4.5,.
C=CCNc1nc(NCc2ccc(NC(C)=O)cc2)c2sc(-c3ccccc3)cc2n1,.,.,-9.3,.,.,19.8
COCC(=O)N1CC(=O)N2[C@H](CO)[C@H](c3ccc(C#CCc4ccccc4)cc3)[C@@H]2C1,.,.,.,.,.,-11.1
COc1ccc(C(=O)c2c(C)oc3ccc(O)cc23)cc1,0.9,6.7,-2.8,6.4,-11.4,3.6
C[C@H]1CCCCO[C@@H](CN(C)Cc2ccc(C(=O)O)cc2)[C@@H](C)CN([C@@H](C)CO)C(=O)c2cc(NC(=O)Cc3ccccc3)ccc2O1,.,.,.,.,.,-8.0
O=C(NCCc1ccccn1)c1ccc(OC2CCN(Cc3ccccn3)CC2)cc1,-1.8,-2.2,-18.1,10.5,5.2,-71.9
O=C(Cn1ncc(Cl)c(Cl)c1=O)NCC1CCCCC1,-7.9,99.7*,74.6,.,-0.4,1.4
COc1ccccc1NC(=O)N1CCCCN2[C@@H](CO)[C@@H](c3ccc(-c4cccc(C)c4)cc3)[C@@H]2C1,.,.,.,.,.,103.7*
N#Cc1c(NC(=O)c2ccc(Cn3cc(Br)cn3)o2)sc2c1CCCCC2,-9.3,106.3*,-0.2,-32.8,-3.4,.
COc1ccc(S(=O)(=O)Nc2ccc3c(c2)C(=O)N([C@@H](C)CO)C[C@@H](C)[C@@H](CN(C)C(=O)Nc2ccc(C(F)(F)F)cc2)OCCCC[C@H](C)O3)cc1,.,.,.,.,.,9.3
CN1CCN(S(=O)(=O)c2ccc(N3CCN(c4ccc(O)cc4)CC3)c([N+](=O)[O-])c2)CC1,0.3,-0.4,19.5,11.1,21.0,2.5
CCS(=O)(=O)N1CCCCN2[C@@H](CO)[C@@H](c3ccc(C4=CCCC4)cc3)[C@@H]2C1,.,.,.,.,.,-11.7
O=C(CC1C[C@H](C(=O)N2CCOCC2)[C@@]2(CCC3CCCC3)c3[nH]c4ccccc4c3CCN2C1=O)NCCN1CCOCC1 (stereo not given in full),-4.6,.,-6.8,20.1,-3.6,0.5

# Screens deposited in PubChem BioAssay by several laboratories.
